# Measurements published in the supplement of paper PMC8728848.
# This is one part of a sample in which the strongest signals are shown more often than they occur.
# B1: GS7807I-bvu-563-22-563 (Bacteroides vulgatus) (protein)
# chain: IFSSCTDDFEKLNTSNIQVDPADLPFAAQCTEPMTYCYPPQQNMFQFWTNLTIDLYGGYFMTPNGNFTNGDMGENRGHSGGMYENYYLHIFNNTRRIIAQCDASGERGLSGVMRIVQAYGTLMTTDAYGPIPYSSILSGENEVYFEFDSQKDLYKAMLEDLSTAITDISAMGADEIAKLKSFDCWCNGDKDLWVKIANTMKLRMALRLSKRETEAGNAGMNLKAIATEAAQNTLATVNKDILIDKSLENEMWLMFNWGDCGFNANLVTIMSGTKDPRQPLYMTLNTGDIKNEAGTTTVAANSQYLGIRFASGLPAKPNSWGNFSGWIQGNNGSSYSMPLPIMKAAEAYFLLAEAKLRWDIGSESVKNLYENGIRVSMTNELAYRGAYAGIKEYPEGAVDAYINGTSTQIDYTDPIKAELSTPAVNKLSVKWDESASNEEKLERIITQKWLALFPLSTEGWAEQRRTGYPRFFPAFVNESNGAVNTEEGVRRVIYSSQAYDANAKGVEGGIKLLDEENSSKFGISGDKGGTHLWWDNADKGNF
# Columns and labels:
# Assay in all cases: glycan array binding signal (z-score within array); higher = stronger binding
# Conditions in all cases: glycan notation: IUPAC condensed, linker removed
# [1] = biological target: Fuc(a1-2)Gal(b1-3)GlcNAc(b1-2)Man(a1-3)[Fuc(a1-2)Gal(b1-3)GlcNAc(b1-2)Man(a1-6)]Man(b1-4)GlcNAc(b1-4)GlcNAc
# Summary of the method: (§1)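 Columns mapping to the same glycan were averaged after glycan names were converted to IUPAC-condensed notation. The data come from 3228 arrays in the Consortium for Functional Glycomics database, limited to those with an available protein sequence. Binding is reported as a within-array Z-score averaged across arrays of one protein sequence and across linkers.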
# [2] = biological target: Fuc(a1-2)Gal(b1-3)GlcNAc(b1-3)[Neu5Ac(a2-6)Gal(b1-4)GlcNAc(b1-6)]Gal(b1-4)Glc
# Summary of the method: as §1
# [3] = biological target: Fuc(a1-2)Gal(b1-3)[Fuc(a1-4)]GlcNAc(b1-3)[Gal(b1-4)GlcNAc(b1-6)]Gal(b1-4)Glc
# Summary of the method: as §1
# [4] = biological target: Fuc(a1-2)[Gal(a1-3)]Gal(b1-3)GlcNAc(b1-2)Man(a1-3)[Fuc(a1-2)[Gal(a1-3)]Gal(b1-3)GlcNAc(b1-2)Man(a1-6)]Man(b1-4)GlcNAc(b1-4)[Fuc(a1-6)]GlcNAc
# Summary of the method: as §1
# [5] = biological target: Fuc(a1-2)[Gal(a1-3)]Gal(b1-3)GlcNAc(b1-6)GalNAc
# Summary of the method: as §1
# [6] = biological target: Fuc(a1-2)[GalNAc(a1-3)]Gal(b1-4)GlcNAc(b1-2)Man(a1-3)[Fuc(a1-2)[GalNAc(a1-3)]Gal(b1-4)GlcNAc(b1-2)Man(a1-6)]Man(b1-4)GlcNAc(b1-4)GlcNAc
# Summary of the method: as §1
# [7] = biological target: Fuc(a1-3)[Gal3S(b1-4)]GlcNAc
# Summary of the method: as §1
# [8] = biological target: Fuc(a1-3)[Gal3S(b1-4)]GlcNAc6S
# Summary of the method: as §1
# [9] = biological target: Gal(a1-3)Gal(b1-4)GlcNAc(b1-3)GalNAc
# Summary of the method: as §1
# [10] = biological target: Gal(a1-3)Gal(b1-4)[Fuc(a1-3)]GlcNAc(b1-2)Man(a1-3)[Gal(a1-3)Gal(b1-4)[Fuc(a1-3)]GlcNAc(b1-2)Man(a1-6)]Man(b1-4)GlcNAc(b1-4)GlcNAc
# Summary of the method: as §1
# [11] = biological target: Gal(a1-3)[Gal(a1-4)]Gal(b1-4)GlcNAc
# Summary of the method: as §1
# Gal(a1-4)Gal(b1-4)GlcNAc = biological target: Gal(a1-4)Gal(b1-4)GlcNAc
# Summary of the method: as §1
# [12] = biological target: Gal(a1-4)Gal(b1-4)GlcNAc(b1-2)Man(a1-3)[Gal(a1-4)Gal(b1-4)GlcNAc(b1-2)Man(a1-6)]Man(b1-4)GlcNAc(b1-4)GlcNAc
# Summary of the method: as §1
# [13] = biological target: Gal(b1-3)GlcNAc(b1-2)Man(a1-3)[GlcNAc(b1-4)][Gal(b1-3)GlcNAc(b1-2)Man(a1-6)]Man(b1-4)GlcNAc(b1-4)GlcNAc
# Summary of the method: as §1
# [14] = biological target: Gal(b1-3)GlcNAc(b1-3)Gal(b1-4)Glc
# Summary of the method: as §1
# [15] = biological target: Gal(b1-3)GlcNAc(b1-3)Gal(b1-4)[Fuc(a1-3)]GlcNAc
# Summary of the method: as §1
# [16] = biological target: Gal(b1-3)[Fuc(a1-4)]GlcNAc(b1-6)GalNAc
# Summary of the method: as §1
# [17] = biological target: Gal(b1-3)[GlcNAc(b1-6)]GalNAc
# Summary of the method: as §1
# [18] = biological target: Gal(b1-3)[Neu5Ac(a2-6)]GalNAc
# Summary of the method: as §1
# [19] = biological target: Gal(b1-4)GlcNAc(b1-2)[Gal(b1-4)GlcNAc(b1-6)]Man(a1-6)[Gal(b1-4)GlcNAc(b1-2)Man(a1-3)]Man(b1-4)GlcNAc(b1-4)[Fuc(a1-6)]GlcNAc
# Summary of the method: as §1
# [20] = biological target: Gal(b1-4)GlcNAc(b1-3)Gal(b1-4)GlcNAc(b1-2)[Gal(b1-4)GlcNAc(b1-3)Gal(b1-4)GlcNAc(b1-6)]Man(a1-6)[Gal(b1-4)GlcNAc(b1-3)Gal(b1-4)GlcNAc(b1-2)Man(a1-3)]Man(b1-4)GlcNAc(b1-4)[Fuc(a1-6)]GlcNAc
# Summary of the method: as §1
# [21] = biological target: Gal(b1-4)GlcNAc(b1-3)Gal(b1-4)GlcNAc(b1-3)Gal(b1-4)GlcNAc(b1-3)Gal(b1-4)GlcNAc(b1-2)Man(a1-3)[Gal(b1-4)GlcNAc(b1-3)Gal(b1-4)GlcNAc(b1-3)Gal(b1-4)GlcNAc(b1-3)Gal(b1-4)GlcNAc(b1-2)Man(a1-6)]Man(b1-4)GlcNAc(b1-4)[Fuc(a1-6)]GlcNAc
# Summary of the method: as §1
# Gal3S(b1-3)GlcNAc = biological target: Gal3S(b1-3)GlcNAc
# Summary of the method: as §1
# [22] = biological target: Gal3S(b1-4)[Fuc(a1-3)]GlcNAc
# Summary of the method: as §1
# Glc(b1-4)Glc = biological target: Glc(b1-4)Glc
# Summary of the method: as §1
# [23] = biological target: GlcNAc(a1-4)Gal(b1-4)GlcNAc(b1-3)Gal(b1-4)[Fuc(a1-3)]GlcNAc(b1-3)Gal(b1-4)[Fuc(a1-3)]GlcNAc
# Summary of the method: as §1
# [24] = biological target: GlcNAc(b1-2)Gal(b1-3)GalNAc
# Summary of the method: as §1
# [25] = biological target: GlcNAc(b1-2)Man(a1-3)[GlcNAc(b1-2)Man(a1-6)]Man(b1-4)GlcNAc(b1-4)GlcNAc
# Summary of the method: as §1
# [26] = biological target: GlcNAc(b1-2)[GlcNAc(b1-4)]Man(a1-3)[GlcNAc(b1-4)][GlcNAc(b1-2)[GlcNAc(b1-6)]Man(a1-6)]Man(b1-4)GlcNAc(b1-4)[Fuc(a1-6)]GlcNAc
# Summary of the method: as §1
# [27] = biological target: GlcNAc(b1-3)Gal(b1-4)GlcNAc(b1-3)Gal(b1-4)GlcNAc(b1-2)Man(a1-3)[GlcNAc(b1-3)Gal(b1-4)GlcNAc(b1-3)Gal(b1-4)GlcNAc(b1-2)Man(a1-6)]Man(b1-4)GlcNAc(b1-4)GlcNAc
# Summary of the method: as §1
# [28] = biological target: GlcNAc(b1-3)Gal(b1-4)GlcNAc(b1-3)Gal(b1-4)GlcNAc(b1-3)Gal(b1-4)GlcNAc(b1-2)[GlcNAc(b1-3)Gal(b1-4)GlcNAc(b1-3)Gal(b1-4)GlcNAc(b1-3)Gal(b1-4)GlcNAc(b1-6)]Man(a1-6)[GlcNAc(b1-3)Gal(b1-4)GlcNAc(b1-3)Gal(b1-4)GlcNAc(b1-3)Gal(b1-4)GlcNAc(b1-2)Man(a1-3)]Man(b1-4)GlcNAc(b1-4)[Fuc(a1-6)]GlcNAc
# Summary of the method: as §1
# [29] = biological target: GlcNAc(b1-4)GlcNAc(b1-4)GlcNAc(b1-4)GlcNAc(b1-4)GlcNAc
# Summary of the method: as §1
# [30] = biological target: Man(a1-3)[Man(a1-6)]Man(b1-4)GlcNAc(b1-4)GlcNAc
# Summary of the method: as §1
# [31] = biological target: Neu5Ac(a2-3)Gal(b1-3)[GlcNAc(b1-6)]GalNAc
# Summary of the method: as §1
# Neu5Ac(a2-3)Gal(b1-4)Glc = biological target: Neu5Ac(a2-3)Gal(b1-4)Glc
# Summary of the method: as §1
# [32] = biological target: Neu5Ac(a2-3)Gal(b1-4)GlcNAc(b1-2)Man
# Summary of the method: as §1
# [33] = biological target: Neu5Ac(a2-3)Gal(b1-4)GlcNAc(b1-6)[Neu5Ac(a2-3)Gal(b1-3)]GalNAc
# Summary of the method: as §1
# [34] = biological target: Neu5Ac(a2-3)Gal(b1-4)[Fuc(a1-3)]GlcNAc(b1-3)GalNAc
# Summary of the method: as §1
# [35] = biological target: Neu5Ac(a2-6)Gal(b1-4)GlcNAc(b1-2)Man(a1-6)[Gal(b1-4)GlcNAc(b1-2)Man(a1-3)]Man(b1-4)GlcNAc(b1-4)GlcNAc
# Summary of the method: as §1
# [36] = biological target: Neu5Ac(a2-6)Gal(b1-4)GlcNAc(b1-3)Gal(b1-3)GlcNAc
# Summary of the method: as §1
# [37] = biological target: Neu5Ac(b2-6)Gal(b1-4)GlcNAc
# Summary of the method: as §1
binder,measurement,setting,value
B1,glycan array binding signal (z-score),[1],4.25
same,glycan array binding signal (z-score),[2],-0.639
same,glycan array binding signal (z-score),[3],-0.806
same,glycan array binding signal (z-score),[4],-0.026
same,glycan array binding signal (z-score),[5],0.231
same,glycan array binding signal (z-score),[6],0.159
same,glycan array binding signal (z-score),[7],0.384
same,glycan array binding signal (z-score),[8],0.755
same,glycan array binding signal (z-score),[9],-1.06
same,glycan array binding signal (z-score),[10],3.63
same,glycan array binding signal (z-score),[11],0.09
same,glycan array binding signal (z-score),Gal(a1-4)Gal(b1-4)GlcNAc,0.073
same,glycan array binding signal (z-score),[12],2.76
same,glycan array binding signal (z-score),[13],3.75
same,glycan array binding signal (z-score),[14],-1.02
same,glycan array binding signal (z-score),[15],-0.396
same,glycan array binding signal (z-score),[16],-0.343
same,glycan array binding signal (z-score),[17],-0.484
same,glycan array binding signal (z-score),[18],0.238
same,glycan array binding signal (z-score),[19],-0.297
same,glycan array binding signal (z-score),[20],2.61
same,glycan array binding signal (z-score),[21],3.21
same,glycan array binding signal (z-score),Gal3S(b1-3)GlcNAc,1.03
same,glycan array binding signal (z-score),[22],0.875
same,glycan array binding signal (z-score),Glc(b1-4)Glc,-0.567
same,glycan array binding signal (z-score),[23],2.71
same,glycan array binding signal (z-score),[24],0.388
same,glycan array binding signal (z-score),[25],-0.694
same,glycan array binding signal (z-score),[26],-1.04
same,glycan array binding signal (z-score),[27],2.79
same,glycan array binding signal (z-score),[28],3.79
same,glycan array binding signal (z-score),[29],-0.951
same,glycan array binding signal (z-score),[30],-0.233
same,glycan array binding signal (z-score),[31],0.671
same,glycan array binding signal (z-score),Neu5Ac(a2-3)Gal(b1-4)Glc,0.689
same,glycan array binding signal (z-score),[32],2.84
same,glycan array binding signal (z-score),[33],-0.221
same,glycan array binding signal (z-score),[34],5.03
same,glycan array binding signal (z-score),[35],1.71
same,glycan array binding signal (z-score),[36],-0.945
same,glycan array binding signal (z-score),[37],-0.47
